Data reported in PubChem BioAssay AID1159580 (chemical genetic matrix, 2015).
“And” between values parts separate entries of the source, which are not always exact repeats. Equal entries are not always repeated. The whole screen tested about 5,500 compounds, of which about 2,000 (36%) were called active. Not shown: some 18% with an inconclusive outcome. Cut-off read from the data, not from the text of the source: active = normalized growth mostly below about 0.91 (no sharp cut-off); inconclusive = no clear call, values can overlap the other calls; inactive = mostly above about 0.92. Some of the results follow.

Assay: chemical genetic growth profiling, strain panel (AID 1159580);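 note: tested at 20 µM; growth read once vehicle control cultures reached saturation at 30 °C; 1 = growth at the plate median or of vehicle wells; lower values mean less growth of the strain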
Conditions: S. cerevisiae deletion strains, growth OD
[1] = locus YAL013W, strain DEP1, hits give low values
[2] = locus YMR307W, strain GAS1, hits give low values
[3] = locus YNL322C, strain KRE1, hits give low values

Measured: normalized growth

NC(N)=N[C@@H](CCC(=O)O)C(=O)O
inactive: [1] 1.03 | locus YAL040C, strain CLN3, hits give low values 1.09 | locus YCL061C, strain MRC1 (second series), hits give low values 1.01 | locus YDR363W, strain ESC2, hits give low values 1.02 | locus YER002W, strain NOP16, hits give low values 1 | [2] 1.01 | locus YNL128W, strain TEP1, hits give low values 1 | locus YNL153C, strain GIM3, hits give low values 1.02 | locus YNL175C, strain NOP13, hits give low values 1.01 | locus YNL197C, strain WHI3, hits give low values 1.02 | locus YNL224C, strain SQS1, hits give low values 1 | [3] 1.02 | locus YOR083W, strain WHI5 (second series), hits give low values 1.04

C[N+]1(C)C2CC[C@H]1CC(OC(=O)C(O)c1ccccc1)C2 (stereo partly drawn)
inactive: [1] 0.996 | locus YAL021C, strain ccr4, hits give low values 1.02 | locus YAL026C, strain drs2, hits give low values 1 | locus YAL030W, strain snc1, hits give low values 0.999 | locus YBL061C, strain skt5, hits give low values 1 | locus YBR009C, strain hhf1, hits give low values 0.996 | locus YBR021W, strain FUR4, hits give low values 0.985 | locus YBR023C, strain chs3, hits give low values 0.992 | locus YBR171W, strain sec66, hits give low values 1 | locus YBR229C, strain ROT2, hits give low values 0.996 | locus YBR231C, strain swc5, hits give low values 1 | locus YBR279W, strain paf1, hits give low values 1.01 | locus YCL011C, strain gbp2, hits give low values 0.984 | locus YCL016C, strain dcc1, hits give low values 0.971 | locus YCL029C, strain bik1, hits give low values 0.995 | locus YCL061C, strain MRC1, hits give low values 0.998 | locus YCL069W, strain vba3, hits give low values 0.996 | locus YCR088W, strain abp1, hits give low values 0.993 | locus YDL005C, strain med2, hits give low values 0.991 | locus YDL035C, strain GPR1, hits give low values 0.993 | locus YDL040C, strain nat1, hits give low values 0.997 | locus YDL074C, strain BRE1, hits give low values 1.01 | locus YDL101C, strain DUN1, hits give low values 0.996 | locus YDL134C, strain PPH21, hits give low values 1.01 | locus YDL185W, strain tfp1, hits give low values 1.01 | locus YDL192W, strain arf1, hits give low values 1.02 | locus YDR001C, strain nth1, hits give low values 0.993 | locus YDR069C, strain doa4, hits give low values 1.02 | locus YDR101C, strain arx1, hits give low values 0.976 | locus YDR137W, strain rgp1, hits give low values 0.992 | locus YDR159W, strain sac3, hits give low values 1.03 | locus YDR162C, strain NBP2, hits give low values 0.997 | locus YDR195W, strain ref2 1.01 | locus YDR297W, strain sur2, hits give low values 1 | locus YDR318W, strain mcm21, hits give low values 1.02 | locus YDR334W, strain swr1, hits give low values 1 | locus YDR335W, strain msn5, hits give low values 1 | locus YDR388W, hits give low values 1.01 | locus YDR392W, strain spt3, hits give low values 0.94 | locus YDR502C, strain sam2, hits give low values 1.02 | locus YEL003W, strain gim4, hits give low values 1.01 | locus YEL037C, strain rad23, hits give low values 1 | locus YEL061C, strain CIN8 (second series), hits give low values 1 | locus YEL061C, strain CIN8, hits give low values 0.995 | locus YER015W, strain faa2, hits give low values 1 | locus YER016W, strain bim1, hits give low values 1.01 | locus YER110C, hits give low values 1.02 | locus YER111C, strain swi4, hits give low values 0.997 | locus YER155C, strain BEM2 (second series), hits give low values 1 | locus YER155C, strain BEM2, hits give low values 0.988 | locus YER167W, strain BCK2, hits give low values 0.977 | locus YFR010W, strain ubp6, hits give low values 1 | locus YGL078C, strain dbp3, hits give low values 1.03 | locus YGL086W, strain mad1, hits give low values 1 | locus YGL167C, strain pmr1, hits give low values 1.01 | locus YGL173C, strain kem1, hits give low values 1.01 | locus YGL227W, strain vid30, hits give low values 0.988 | locus YGL240W, strain doc1, hits give low values 1.01 | locus YGL248W, strain PDE1, hits give low values 0.999 | locus YGL253W, strain hxk2, hits give low values 1 | locus YGR135W, strain pre9, hits give low values 1.04 | locus YGR229C, strain SMI1, hits give low values 0.976 | locus YGR252W, strain gcn5, hits give low values 1.03 | locus YHR013C, strain ard1, hits give low values 0.999 | locus YHR027C, strain rpn1, hits give low values 1.01 | locus YHR030C, strain SLT2, hits give low values 0.978 and 0.976 | locus YHR079C, strain IRE1 (second series), hits give low values 1.01 | locus YHR079C, strain IRE1, hits give low values 0.967 | locus YHR094C, strain hxt1, hits give low values 1.01 | locus YHR129C, strain ARP1, hits give low values 1.01 | locus YHR142W, strain chs7, hits give low values 0.973 | locus YHR200W, strain rpn10, hits give low values 1.02 | locus YIL066C, strain RNR3, hits give low values 0.999 | locus YIL073C, strain SPO22, hits give low values 1.05 | locus YIL125W, strain kgd1, hits give low values 0.995 | locus YIR030C, strain dcg1, hits give low values 1.01 | locus YJL092W, strain hpr5, hits give low values 0.995 | locus YJL095W, strain BCK1 (second series), hits give low values 0.999 | locus YJL095W, strain BCK1, hits give low values 1.01 and 0.993 | locus YJL115W, strain asf1, hits give low values 0.987 | locus YJL129C, strain trk1, hits give low values 1.01 | locus YJL134W, strain LCB3, hits give low values 0.989 | locus YJL154C, strain vps35, hits give low values 0.993 | locus YJL164C, strain tpk1, hits give low values 1 | locus YJL166W, strain qcr8, hits give low values 0.999 | locus YJL168C, strain set2, hits give low values 1.01 | locus YJL187C, strain SWE1 (second series), hits give low values 1 | locus YJL187C, strain SWE1, hits give low values 1 | locus YJR043C, strain POL32, hits give low values 1 | locus YJR066W, strain TOR1, hits give low values 0.928 | locus YKL009W, strain mrt4, hits give low values 1.01 | locus YKL068W, hits give low values 1 | locus YKL085W, strain MDH1 (second series), hits give low values 1 | locus YKL085W, strain MDH1, hits give low values 1 | locus YKL160W, strain elf1, hits give low values 1 | locus YKL190W, strain CNB1, hits give low values 0.985 | locus YKR001C, strain vps1, hits give low values 0.996 | locus YKR026C, strain gcn3, hits give low values 0.999 | locus YKR091W, strain srl3, hits give low values 0.997 | locus YLL001W, strain dnm1, hits give low values 0.98 | locus YLL026W, hits give low values 0.999 | locus YLL041C, strain sdh2, hits give low values 1 | locus YLR027C, strain aat2, hits give low values 1 | locus YLR039C, strain RIC1, hits give low values 0.967 | locus YLR058C, strain SHM2, hits give low values 1.01 | locus YLR102C, strain apc9, hits give low values 1.02 | locus YLR113W, strain HOG1, hits give low values 1 | locus YLR221C, strain rsa3, hits give low values 0.955 | locus YLR258W, strain gsy2, hits give low values 0.983 | locus YLR262C, strain YPT6 (second series), hits give low values 1 | locus YLR262C, strain YPT6, hits give low values 0.977 | locus YLR268W, strain sec22, hits give low values 1.03 | locus YLR320W, strain mms22, hits give low values 0.978 | locus YLR330W, strain CHS5, hits give low values 1 | locus YLR342W, strain FKS1 (second series), hits give low values 1 | locus YLR342W, strain FKS1, hits give low values 1 | locus YLR357W, strain rsc2, hits give low values 1.01 | locus YLR370C, strain arc18, hits give low values 0.993 | locus YLR371W, strain rom2, hits give low values 1 | locus YLR384C, strain iki3, hits give low values 0.994 | locus YLR418C, strain cdc73, hits give low values 1.05 | locus YML016C, strain PPZ1, hits give low values 1.01 | locus YML032C, strain rad52, hits give low values 0.999 | locus YML120C, strain ndi1, hits give low values 0.964 | locus YML124C, strain tub3, hits give low values 1.01 | locus YMR058W, strain fet3, hits give low values 1.01 | locus YMR078C, strain ctf18, hits give low values 1.03 | locus YMR125W, strain sto1, hits give low values 0.996 | locus YMR129W, hits give low values 0.999 | locus YMR205C, strain PFK2, hits give low values 0.992 | locus YMR223W, strain ubp8, hits give low values 1.02 | locus YMR231W, strain pep5, hits give low values 1 | [2] 0.983 | locus YNL067W, strain RPL9B, hits give low values 0.995 | locus YNL071W, strain lat1, hits give low values 1 | locus YNL183C, strain NPR1, hits give low values 0.956 | locus YNL209W, strain ssb2, hits give low values 1 | locus YNL233W, strain BNI4, hits give low values 1 | locus YNL248C, strain rpa49, hits give low values 1 | locus YNL250W, strain rad50, hits give low values 1.02 | locus YNL271C, strain bni1, hits give low values 1.02 | locus YNL298W, strain CLA4, hits give low values 1.03 | locus YNL307C, strain MCK1, hits give low values 1.02 | locus YNL322C, strain KRE1 (second series), hits give low values 0.991 | [3] 0.998 | locus YNR049C, strain mso1, hits give low values 1.01 | locus YNR052C, strain pop2, hits give low values 1.02 | locus YOL012C, strain htz1 1.26 | locus YOL147C, strain pex11, hits give low values 1.02 | locus YOR001W, strain rrp6, hits give low values 1.03 | locus YOR061W, strain CKA2, hits give low values 1.01 | locus YOR069W, strain VPS5, hits give low values 0.987 | locus YOR070C, strain gyp1, hits give low values 0.999 | locus YOR080W, strain dia2, hits give low values 0.994 | locus YOR083W, strain WHI5, hits give low values 1 | locus YOR106W, strain vam3, hits give low values 1 | locus YOR136W, strain idh2, hits give low values 1.02 | locus YOR144C, strain elg1, hits give low values 1.01 | locus YOR184W, strain ser1, hits give low values 1.03 | locus YOR231W, strain MKK1, hits give low values 0.983 | locus YOR265W, strain rbl2, hits give low values 0.996 | locus YOR270C, strain vph1, hits give low values 1.01 | locus YOR290C, strain snf2, hits give low values 0.966 | locus YOR316C, strain cot1, hits give low values 1.02 | locus YPL051W, strain arl3, hits give low values 1.01 | locus YPL055C, strain LGE1, hits give low values 0.985 | locus YPL078C, strain atp4, hits give low values 1 | locus YPL106C, strain sse1, hits give low values 0.99 | locus YPL240C, strain hsp82, hits give low values 0.997 | locus YPL256C, strain CLN2, hits give low values 0.982 | locus YPR119W, strain clb2, hits give low values 1.01 | locus YPR141C, strain kar3, hits give low values 1.02 | locus YPR163C, strain tif3, hits give low values 1.02 | locus YPR167C, strain met16, hits give low values 1.02 | strain wtn01, hits give low values 1.03
